# Data published in publication PMC5540273 (PLoS ONE, 2017).
# Like-named read-outs stand apart in the source and are kept apart here.
# How the values were obtained:
# Conditions in all cases: n = 1
# CHEK2 = test system: CHEK2
# CIT = test system: CIT
# CLK1 = test system: CLK1
# CLK2 = test system: CLK2
# CLK3 = test system: CLK3
# CLK4 = test system: CLK4
# CSF1R-autoinhibited = test system: CSF1R-autoinhibited
# CSF1R = test system: CSF1R
# CSK = test system: CSK
# CSNK1A1L = test system: CSNK1A1L
# CSNK1A1 = test system: CSNK1A1
# CSNK1D = test system: CSNK1D
# CSNK1E = test system: CSNK1E
# CSNK1G1 = test system: CSNK1G1
# CSNK1G2 = test system: CSNK1G2
# CSNK1G3 = test system: CSNK1G3
# CSNK2A1 = test system: CSNK2A1
# CSNK2A2 = test system: CSNK2A2
# CTK = test system: T1, CTK
# T1 construct: gene MATK
# DAPK1 = test system: DAPK1
# [1] = concentration: 1 μM, replicates: in singlicate
# 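Note: KINOMEscan kinase panel screen.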
smiles,measurement,setting,value
Cc1ccc(NC(=O)Nc2cccc(C(F)(F)F)c2)cc1 [GSK955403],%Inh,CHEK2; 1 µM,0%
same,%Inh,CIT; 1 µM,29%
same,%Inh,CLK1; 1 µM,3%
same,%Inh,CLK2; 1 µM,36%
same,%Inh,CLK3; 1 µM,0%
same,%Inh,CLK4; 1 µM,0%
same,%Inh,CSF1R-autoinhibited; 1 µM,0%
same,%Inh,CSF1R; 1 µM,0%
same,%Inh,CSK; 1 µM,28%
same,%Inh,CSNK1A1L; 1 µM,0%
same,%Inh,CSNK1A1; 1 µM,0%
same,%Inh,CSNK1D; 1 µM,0%
same,%Inh,CSNK1E; 1 µM,0%
same,%Inh,CSNK1G1; 1 µM,0%
same,%Inh,CSNK1G2; 1 µM,1%
same,%Inh,CSNK1G3; 1 µM,0%
same,%Inh,CSNK2A1; 1 µM,1%
same,%Inh,CSNK2A2; 1 µM,0%
same,%Inh,CTK; 1 µM,0%
same,%Inh,DAPK1; 1 µM,18%
Clc1cc(Cl)cc(Nc2ccnc(Nc3cc(Cl)cc(Cl)c3)n2)c1 [GSK175726],%Inh,CHEK2; [1],0%
same,%Inh,CIT; [1],22%
same,%Inh,CLK1; [1],17%
same,%Inh,CLK2; [1],36%
same,%Inh,CLK3; [1],22%
same,%Inh,CLK4; [1],38%
same,%Inh,CSF1R-autoinhibited; [1],0%
same,%Inh,CSF1R; [1],3%
same,%Inh,CSK; [1],0%
same,%Inh,CSNK1A1L; [1],0%
same,%Inh,CSNK1A1; [1],0%
same,%Inh,CSNK1D; [1],17%
same,%Inh,CSNK1E; [1],57%
same,%Inh,CSNK1G1; [1],22%
same,%Inh,CSNK1G2; [1],0%
same,%Inh,CSNK1G3; [1],9%
same,%Inh,CSNK2A1; [1],4%
same,%Inh,CSNK2A2; [1],89%
same,%Inh,CTK; [1],0%
same,%Inh,DAPK1; [1],11%
CCn1c(-c2cccnc2O)nc2cnccc21 [SB-736715],%Inh,CHEK2; [1],0%
same,%Inh,CIT; [1],0%
same,%Inh,CLK1; [1],10%
same,%Inh,CLK2; [1],0%
same,%Inh,CLK3; [1],0%
same,%Inh,CLK4; [1],0%
same,%Inh,CSF1R-autoinhibited; [1],2%
same,%Inh,CSF1R; [1],0%
same,%Inh,CSK; [1],0%
same,%Inh,CSNK1A1L; [1],84%
same,%Inh,CSNK1A1; [1],16%
same,%Inh,CSNK1D; [1],0%
same,%Inh,CSNK1E; [1],0%
same,%Inh,CSNK1G1; [1],0%
same,%Inh,CSNK1G2; [1],0%
same,%Inh,CSNK1G3; [1],0%
same,%Inh,CSNK2A1; [1],0%
same,%Inh,CSNK2A2; [1],0%
same,%Inh,CTK; [1],3%
same,%Inh,DAPK1; [1],0%
Cc1cccc(-c2nc(Nc3ccc4[nH]ncc4c3)c3ccccc3n2)n1 [GW857175],%Inh,CHEK2; [1],0%
same,%Inh,CIT; [1],9%
same,%Inh,CLK1; [1],33%
same,%Inh,CLK2; [1],14%
same,%Inh,CLK3; [1],4%
same,%Inh,CLK4; [1],12%
same,%Inh,CSF1R-autoinhibited; [1],33%
same,%Inh,CSF1R; [1],7%
same,%Inh,CSK; [1],0%
same,%Inh,CSNK1A1L; [1],0%
same,%Inh,CSNK1A1; [1],0%
same,%Inh,CSNK1D; [1],28%
same,%Inh,CSNK1E; [1],28%
same,%Inh,CSNK1G1; [1],15%
same,%Inh,CSNK1G2; [1],0%
same,%Inh,CSNK1G3; [1],18%
same,%Inh,CSNK2A1; [1],94%
same,%Inh,CTK; [1],18%
same,%Inh,DAPK1; [1],10%
COc1cccc(NC(=O)NC2CCN(c3ccnc(Nc4ccc(F)cc4)n3)C2)c1 (stereo not shown) [GSK1379721],%Inh,CHEK2; [1],27%
same,%Inh,CIT; [1],23%
same,%Inh,CLK1; [1],25%
same,%Inh,CLK2; [1],1%
same,%Inh,CLK3; [1],21%
same,%Inh,CLK4; [1],0%
same,%Inh,CSF1R-autoinhibited; [1],17%
same,%Inh,CSF1R; [1],14%
same,%Inh,CSK; [1],6%
same,%Inh,CSNK1A1L; [1],0%
same,%Inh,CSNK1A1; [1],0%
same,%Inh,CSNK1D; [1],0%
same,%Inh,CSNK1E; [1],37%
same,%Inh,CSNK1G1; [1],9%
same,%Inh,CSNK1G2; [1],0%
same,%Inh,CSNK1G3; [1],27%
same,%Inh,CSNK2A1; [1],0%
same,%Inh,CSNK2A2; [1],10%
same,%Inh,CTK; [1],0%
same,%Inh,DAPK1; [1],10%
COC(=O)c1c(-c2ccccc2)c2cc(C(=O)O)ccc2c(=O)n1Cc1ccccc1,%Inh,CHEK2; [1],13%
same,%Inh,CIT; [1],2%
same,%Inh,CLK1; [1],0%
same,%Inh,CLK2; [1],13%
same,%Inh,CLK3; [1],0%
same,%Inh,CLK4; [1],0%
same,%Inh,CSF1R-autoinhibited; [1],0%
same,%Inh,CSF1R; [1],50%
same,%Inh,CSK; [1],8%
same,%Inh,CSNK1A1L; [1],0%
same,%Inh,CSNK1A1; [1],0%
same,%Inh,CSNK1D; [1],7%
same,%Inh,CSNK1E; [1],0%
same,%Inh,CSNK1G1; [1],0%
same,%Inh,CSNK1G2; [1],0%
same,%Inh,CSNK1G3; [1],0%
same,%Inh,CSNK2A1; [1],0%
same,%Inh,CSNK2A2; [1],0%
same,%Inh,CTK; [1],0%
same,%Inh,DAPK1; [1],0%
O=C(Nc1n[nH]c2cc(-c3cccc(F)c3F)ccc12)C1CC1 [SB-733894],%Inh,CHEK2; [1],0%
same,%Inh,CIT; [1],6%
same,%Inh,CLK1; [1],0%
same,%Inh,CLK2; [1],13%
same,%Inh,CLK3; [1],0%
same,%Inh,CLK4; [1],0%
same,%Inh,CSF1R-autoinhibited; [1],0%
same,%Inh,CSF1R; [1],7%
same,%Inh,CSK; [1],0%
same,%Inh,CSNK1A1L; [1],0%
same,%Inh,CSNK1A1; [1],16%
same,%Inh,CSNK1D; [1],17%
same,%Inh,CSNK1E; [1],0%
same,%Inh,CSNK1G1; [1],0%
same,%Inh,CSNK1G2; [1],4%
same,%Inh,CSNK1G3; [1],0%
same,%Inh,CSNK2A1; [1],0%
same,%Inh,CSNK2A2; [1],29%
same,%Inh,CTK; [1],56%
same,%Inh,DAPK1; [1],20%
COc1cc2nccc(Nc3ccc(NC(=O)c4ccc(C)cc4)c(O)c3)c2cc1OC.Cl [GW440132],%Inh,CHEK2; [1],11%
same,%Inh,CIT; [1],11%
same,%Inh,CLK1; [1],37%
same,%Inh,CLK2; [1],0%
same,%Inh,CLK3; [1],87%
same,%Inh,CLK4; [1],14%
same,%Inh,CSF1R-autoinhibited; [1],15%
same,%Inh,CSF1R; [1],18%
same,%Inh,CSK; [1],0%
same,%Inh,CSNK1A1L; [1],9%
same,%Inh,CSNK1A1; [1],0%
same,%Inh,CSNK1D; [1],2%
same,%Inh,CSNK1E; [1],45%
same,%Inh,CSNK1G1; [1],0%
same,%Inh,CSNK1G2; [1],0%
same,%Inh,CSNK1G3; [1],30%
same,%Inh,CSNK2A1; [1],0%
same,%Inh,CSNK2A2; [1],0%
same,%Inh,CTK; [1],0%
same,%Inh,DAPK1; [1],0%
O=C(Nc1n[nH]c2nc(-c3nccs3)c(Br)cc12)C1CC1 [SB-742251],%Inh,CHEK2; [1],0%
same,%Inh,CIT; [1],3%
same,%Inh,CLK1; [1],1%
same,%Inh,CLK2; [1],0%
same,%Inh,CLK3; [1],11%
same,%Inh,CLK4; [1],0%
same,%Inh,CSF1R-autoinhibited; [1],17%
same,%Inh,CSF1R; [1],0%
same,%Inh,CSK; [1],0%
same,%Inh,CSNK1A1L; [1],19%
same,%Inh,CSNK1A1; [1],0%
same,%Inh,CSNK1D; [1],21%
same,%Inh,CSNK1E; [1],14%
same,%Inh,CSNK1G1; [1],13%
same,%Inh,CSNK1G2; [1],0%
same,%Inh,CSNK1G3; [1],0%
same,%Inh,CSNK2A1; [1],0%
same,%Inh,CSNK2A2; [1],36%
same,%Inh,CTK; [1],15%
same,%Inh,DAPK1; [1],0%
COc1ccc2nc(-c3cccc(C)n3)nc(Nc3ccncc3)c2c1 [GSK204919],%Inh,CHEK2; [1],0%
same,%Inh,CIT; [1],73%
same,%Inh,CLK1; [1],18%
same,%Inh,CLK2; [1],0%
same,%Inh,CLK3; [1],2%
same,%Inh,CLK4; [1],26%
same,%Inh,CSF1R-autoinhibited; [1],0%
same,%Inh,CSF1R; [1],3%
same,%Inh,CSK; [1],0%
same,%Inh,CSNK1A1L; [1],5%
same,%Inh,CSNK1A1; [1],31%
same,%Inh,CSNK1D; [1],49%
same,%Inh,CSNK1E; [1],64%
same,%Inh,CSNK1G1; [1],0%
same,%Inh,CSNK1G2; [1],0%
same,%Inh,CSNK1G3; [1],7%
same,%Inh,CSNK2A1; [1],4%
same,%Inh,CSNK2A2; [1],0%
same,%Inh,CTK; [1],0%
same,%Inh,DAPK1; [1],0%
